# Reference: ChEMBL document CHEMBL1961873, “Compounds: GSK PKIS; Assays: Nanosyn kinase panel” (2012)
# Experiments:
# [1] = biological target: Mitogen-activated protein kinase kinase kinase kinase 4 (Homo sapiens) (UniProt O95819); settings: at 1 µM;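 further: reported figure is an averaged inhibition value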
# [2] = biological target: Dual specificity mitogen-activated protein kinase kinase 1 (Homo sapiens) (UniProt Q02750); settings: at 0.1 µM
# [3] = biological target: Dual specificity mitogen-activated protein kinase kinase 1 (Homo sapiens) (UniProt Q02750); settings: at 1 µM
# [4] = biological target: Misshapen-like kinase 1 (Homo sapiens) (UniProt Q8N4C8); settings: at 0.1 µM
# [5] = biological target: Misshapen-like kinase 1 (Homo sapiens) (UniProt Q8N4C8); settings: at 1 µM
# [6] = biological target: T1, Serine/threonine-protein kinase 4 (Homo sapiens) (UniProt Q13043); settings: at 0.1 µM
# T1 sequence (whole entry): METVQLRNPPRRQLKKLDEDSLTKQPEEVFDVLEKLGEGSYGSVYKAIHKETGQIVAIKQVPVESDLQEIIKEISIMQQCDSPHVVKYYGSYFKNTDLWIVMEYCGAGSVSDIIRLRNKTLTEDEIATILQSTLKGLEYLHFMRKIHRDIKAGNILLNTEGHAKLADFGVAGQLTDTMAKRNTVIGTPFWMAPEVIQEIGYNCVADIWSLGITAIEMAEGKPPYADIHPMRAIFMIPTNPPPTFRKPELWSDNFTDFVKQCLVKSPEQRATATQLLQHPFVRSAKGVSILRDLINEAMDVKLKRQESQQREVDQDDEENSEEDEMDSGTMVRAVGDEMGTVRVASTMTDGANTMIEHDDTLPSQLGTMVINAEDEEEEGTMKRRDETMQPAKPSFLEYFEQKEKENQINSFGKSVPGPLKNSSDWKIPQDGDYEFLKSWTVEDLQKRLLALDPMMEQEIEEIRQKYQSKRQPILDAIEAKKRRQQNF
# [7] = biological target: T1, Serine/threonine-protein kinase 4 (Homo sapiens); settings: at 1 µM
# [8] = biological target: T2, Serine/threonine-protein kinase 3 (Homo sapiens) (UniProt Q13188); settings: at 0.1 µM
# T2 sequence (whole entry): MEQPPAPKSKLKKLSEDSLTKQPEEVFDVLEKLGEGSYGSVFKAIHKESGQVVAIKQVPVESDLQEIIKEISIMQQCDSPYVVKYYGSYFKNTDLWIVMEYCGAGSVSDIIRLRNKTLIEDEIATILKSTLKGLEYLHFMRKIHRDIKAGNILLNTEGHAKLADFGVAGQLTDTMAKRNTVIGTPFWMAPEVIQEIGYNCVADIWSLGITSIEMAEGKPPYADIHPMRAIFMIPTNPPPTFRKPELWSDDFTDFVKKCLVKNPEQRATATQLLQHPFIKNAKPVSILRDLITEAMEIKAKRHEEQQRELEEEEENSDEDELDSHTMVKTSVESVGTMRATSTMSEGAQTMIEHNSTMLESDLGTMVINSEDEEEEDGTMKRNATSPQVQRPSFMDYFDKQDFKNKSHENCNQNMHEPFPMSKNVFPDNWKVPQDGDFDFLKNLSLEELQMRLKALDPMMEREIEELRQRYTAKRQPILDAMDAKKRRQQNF
# [9] = biological target: T2, Serine/threonine-protein kinase 3 (Homo sapiens); settings: at 1 µM
# [10] = biological target: Serine/threonine-protein kinase 26 (Homo sapiens) (UniProt Q9P289); settings: at 0.1 µM
# [11] = biological target: Serine/threonine-protein kinase 26 (Homo sapiens) (UniProt Q9P289); settings: at 1 µM
# [12] = biological target: Serine/threonine-protein kinase PAK 1 (Homo sapiens) (UniProt Q13153); settings: at 0.1 µM
# [13] = biological target: Serine/threonine-protein kinase PAK 1 (Homo sapiens) (UniProt Q13153); settings: at 1 µM
# [14] = biological target: Serine/threonine-protein kinase PAK 2 (Homo sapiens) (UniProt Q13177); settings: at 0.1 µM
# [15] = biological target: Serine/threonine-protein kinase PAK 2 (Homo sapiens) (UniProt Q13177); settings: at 1 µM
# [16] = biological target: Serine/threonine-protein kinase PAK 3 (Homo sapiens) (UniProt O75914); settings: at 0.1 µM
# [17] = biological target: Serine/threonine-protein kinase PAK 3 (Homo sapiens) (UniProt O75914); settings: at 1 µM
# [18] = biological target: Serine/threonine-protein kinase PAK 5 (Homo sapiens) (UniProt Q9P286); settings: at 0.1 µM
# [19] = biological target: Serine/threonine-protein kinase PAK 5 (Homo sapiens) (UniProt Q9P286); settings: at 1 µM
# [20] = biological target: Serine/threonine-protein kinase PAK 6 (Homo sapiens) (UniProt Q9NQU5); settings: at 0.1 µM;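 further: mean PAK6 inhibition reported from the GSK PKIS screen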
# Sequence of Serine/threonine-protein kinase PAK 6 (Homo sapiens) (Q9NQU5 whole entry, looked up): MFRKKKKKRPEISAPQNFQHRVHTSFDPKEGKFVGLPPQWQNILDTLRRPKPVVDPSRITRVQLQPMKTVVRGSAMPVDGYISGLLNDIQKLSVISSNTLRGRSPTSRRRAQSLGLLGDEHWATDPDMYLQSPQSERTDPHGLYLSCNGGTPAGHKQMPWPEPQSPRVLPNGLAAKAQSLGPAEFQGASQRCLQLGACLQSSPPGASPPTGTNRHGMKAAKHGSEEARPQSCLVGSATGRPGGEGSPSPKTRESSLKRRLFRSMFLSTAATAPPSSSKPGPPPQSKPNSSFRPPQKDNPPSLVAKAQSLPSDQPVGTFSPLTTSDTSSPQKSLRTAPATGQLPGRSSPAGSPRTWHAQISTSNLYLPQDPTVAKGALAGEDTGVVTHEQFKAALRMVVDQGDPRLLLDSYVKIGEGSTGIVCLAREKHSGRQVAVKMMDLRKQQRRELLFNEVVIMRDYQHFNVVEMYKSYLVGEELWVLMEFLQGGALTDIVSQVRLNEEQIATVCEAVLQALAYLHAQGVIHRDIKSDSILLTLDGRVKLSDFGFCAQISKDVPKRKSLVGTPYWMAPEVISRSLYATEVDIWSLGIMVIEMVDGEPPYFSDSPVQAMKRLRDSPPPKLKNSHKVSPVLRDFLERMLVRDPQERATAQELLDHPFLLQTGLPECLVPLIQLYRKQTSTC
# Sequence of Mitogen-activated protein kinase kinase kinase kinase 4 (Homo sapiens) (O95819 2-1239 limits assumed): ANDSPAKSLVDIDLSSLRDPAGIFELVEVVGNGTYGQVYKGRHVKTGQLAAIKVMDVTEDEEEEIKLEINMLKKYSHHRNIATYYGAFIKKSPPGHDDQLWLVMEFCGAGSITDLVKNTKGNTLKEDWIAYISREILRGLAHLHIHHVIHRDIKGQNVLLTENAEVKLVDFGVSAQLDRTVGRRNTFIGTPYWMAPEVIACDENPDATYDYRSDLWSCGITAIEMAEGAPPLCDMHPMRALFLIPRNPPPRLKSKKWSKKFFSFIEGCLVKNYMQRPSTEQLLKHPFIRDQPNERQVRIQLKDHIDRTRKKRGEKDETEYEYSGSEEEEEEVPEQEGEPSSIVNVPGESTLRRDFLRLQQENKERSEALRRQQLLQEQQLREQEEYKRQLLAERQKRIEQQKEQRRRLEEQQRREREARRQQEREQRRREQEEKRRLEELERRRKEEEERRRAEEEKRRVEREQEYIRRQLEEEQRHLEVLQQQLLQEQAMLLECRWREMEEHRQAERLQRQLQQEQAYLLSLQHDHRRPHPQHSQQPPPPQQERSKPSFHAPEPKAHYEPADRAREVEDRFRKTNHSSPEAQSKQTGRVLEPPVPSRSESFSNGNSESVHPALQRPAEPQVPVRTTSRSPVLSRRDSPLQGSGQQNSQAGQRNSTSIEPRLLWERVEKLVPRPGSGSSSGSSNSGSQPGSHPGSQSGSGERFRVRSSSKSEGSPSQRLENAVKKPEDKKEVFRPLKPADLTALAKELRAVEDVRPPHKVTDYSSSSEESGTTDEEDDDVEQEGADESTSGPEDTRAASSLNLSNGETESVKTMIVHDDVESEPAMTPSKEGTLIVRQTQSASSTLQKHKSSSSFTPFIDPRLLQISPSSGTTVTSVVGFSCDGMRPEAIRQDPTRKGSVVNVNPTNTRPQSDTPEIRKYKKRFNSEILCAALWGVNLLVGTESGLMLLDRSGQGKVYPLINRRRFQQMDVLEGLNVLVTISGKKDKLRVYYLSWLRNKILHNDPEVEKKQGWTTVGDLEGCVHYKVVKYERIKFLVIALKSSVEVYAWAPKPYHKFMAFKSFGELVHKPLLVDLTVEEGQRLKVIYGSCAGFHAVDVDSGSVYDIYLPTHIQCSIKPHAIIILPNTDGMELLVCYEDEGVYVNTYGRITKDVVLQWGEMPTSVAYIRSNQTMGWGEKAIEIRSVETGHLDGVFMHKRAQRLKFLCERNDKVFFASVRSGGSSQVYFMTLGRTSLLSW
# Sequence of Serine/threonine-protein kinase 26 (Homo sapiens) (Q9P289 2-416 limits assumed): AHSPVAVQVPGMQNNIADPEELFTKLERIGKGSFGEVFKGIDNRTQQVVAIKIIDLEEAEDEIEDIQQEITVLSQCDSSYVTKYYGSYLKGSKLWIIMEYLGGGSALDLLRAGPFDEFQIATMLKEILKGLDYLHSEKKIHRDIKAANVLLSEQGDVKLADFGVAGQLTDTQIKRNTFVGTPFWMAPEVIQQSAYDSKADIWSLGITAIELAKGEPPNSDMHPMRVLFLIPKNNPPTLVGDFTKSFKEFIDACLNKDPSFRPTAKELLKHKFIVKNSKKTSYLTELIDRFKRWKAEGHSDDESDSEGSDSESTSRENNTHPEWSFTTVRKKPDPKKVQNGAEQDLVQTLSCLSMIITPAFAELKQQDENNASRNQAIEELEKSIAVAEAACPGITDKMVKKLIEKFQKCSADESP
# Sequence of Serine/threonine-protein kinase PAK 5 (Homo sapiens) (Q9P286 whole entry, looked up): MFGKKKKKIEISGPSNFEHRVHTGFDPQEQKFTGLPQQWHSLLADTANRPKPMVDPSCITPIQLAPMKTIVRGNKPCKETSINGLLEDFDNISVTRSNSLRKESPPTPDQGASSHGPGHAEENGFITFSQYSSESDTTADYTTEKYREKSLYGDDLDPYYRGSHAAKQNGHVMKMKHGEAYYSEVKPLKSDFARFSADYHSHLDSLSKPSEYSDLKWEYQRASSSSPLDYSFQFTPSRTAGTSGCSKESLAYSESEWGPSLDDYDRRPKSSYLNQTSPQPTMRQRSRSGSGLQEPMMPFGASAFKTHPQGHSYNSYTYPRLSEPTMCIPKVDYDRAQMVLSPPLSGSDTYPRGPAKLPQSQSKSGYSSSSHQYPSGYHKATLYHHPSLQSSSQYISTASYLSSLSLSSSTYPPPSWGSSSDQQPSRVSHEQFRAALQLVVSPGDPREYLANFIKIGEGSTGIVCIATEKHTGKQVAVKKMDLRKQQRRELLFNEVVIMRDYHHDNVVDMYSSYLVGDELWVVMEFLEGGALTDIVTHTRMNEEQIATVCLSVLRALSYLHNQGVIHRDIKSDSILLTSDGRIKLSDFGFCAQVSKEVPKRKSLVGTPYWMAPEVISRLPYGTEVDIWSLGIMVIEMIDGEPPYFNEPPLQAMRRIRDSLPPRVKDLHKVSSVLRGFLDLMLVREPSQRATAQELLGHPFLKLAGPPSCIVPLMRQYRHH
# Sequence of Serine/threonine-protein kinase PAK 2 (Homo sapiens) (Q13177 whole entry): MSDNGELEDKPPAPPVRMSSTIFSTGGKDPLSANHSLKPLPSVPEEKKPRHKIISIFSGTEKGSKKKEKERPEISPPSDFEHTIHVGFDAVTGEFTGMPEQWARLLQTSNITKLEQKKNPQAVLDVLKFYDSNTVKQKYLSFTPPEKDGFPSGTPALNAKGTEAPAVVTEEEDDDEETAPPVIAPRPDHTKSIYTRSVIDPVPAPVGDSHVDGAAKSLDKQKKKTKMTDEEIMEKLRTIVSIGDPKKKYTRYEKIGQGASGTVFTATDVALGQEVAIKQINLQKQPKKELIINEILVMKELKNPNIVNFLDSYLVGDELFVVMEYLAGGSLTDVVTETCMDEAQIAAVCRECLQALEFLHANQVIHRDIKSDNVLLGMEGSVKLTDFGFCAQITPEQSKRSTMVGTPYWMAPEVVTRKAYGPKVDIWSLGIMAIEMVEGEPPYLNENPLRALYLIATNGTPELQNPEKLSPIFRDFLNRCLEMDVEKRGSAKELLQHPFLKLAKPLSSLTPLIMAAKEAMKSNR
# Sequence of Dual specificity mitogen-activated protein kinase kinase 1 (Homo sapiens) (Q02750 whole entry): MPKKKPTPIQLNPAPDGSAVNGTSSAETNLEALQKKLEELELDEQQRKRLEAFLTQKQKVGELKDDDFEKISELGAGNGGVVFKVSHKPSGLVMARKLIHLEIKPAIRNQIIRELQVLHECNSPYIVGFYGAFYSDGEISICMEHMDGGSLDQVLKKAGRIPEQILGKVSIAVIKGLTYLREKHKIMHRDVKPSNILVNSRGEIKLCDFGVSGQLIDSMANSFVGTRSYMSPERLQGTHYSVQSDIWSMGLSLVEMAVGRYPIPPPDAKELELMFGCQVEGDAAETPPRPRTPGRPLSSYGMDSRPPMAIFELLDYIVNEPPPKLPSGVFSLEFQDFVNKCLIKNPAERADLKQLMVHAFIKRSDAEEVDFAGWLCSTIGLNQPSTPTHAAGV
# Sequence of Serine/threonine-protein kinase PAK 1 (Homo sapiens) (Q13153 whole entry): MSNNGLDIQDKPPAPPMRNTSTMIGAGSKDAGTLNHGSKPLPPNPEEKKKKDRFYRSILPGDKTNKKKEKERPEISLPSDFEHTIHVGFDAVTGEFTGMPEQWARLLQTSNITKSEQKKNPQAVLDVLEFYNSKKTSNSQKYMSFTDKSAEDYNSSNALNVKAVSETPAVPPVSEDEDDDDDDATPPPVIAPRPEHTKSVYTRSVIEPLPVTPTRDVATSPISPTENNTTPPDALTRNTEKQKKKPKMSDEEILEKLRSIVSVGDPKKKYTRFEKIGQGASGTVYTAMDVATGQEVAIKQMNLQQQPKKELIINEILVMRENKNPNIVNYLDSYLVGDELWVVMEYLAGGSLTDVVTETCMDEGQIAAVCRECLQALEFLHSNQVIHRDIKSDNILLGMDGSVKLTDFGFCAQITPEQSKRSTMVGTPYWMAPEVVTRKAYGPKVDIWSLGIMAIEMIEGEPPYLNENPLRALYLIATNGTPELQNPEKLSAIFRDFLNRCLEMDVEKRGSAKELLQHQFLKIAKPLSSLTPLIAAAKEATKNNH
SMILES,inhibition [1],inhibition [2],inhibition [3],inhibition [4],inhibition [5],inhibition [6],inhibition [7],inhibition [8],inhibition [9],inhibition [10],inhibition [11],inhibition [12],inhibition [13],inhibition [14],inhibition [15],inhibition [16],inhibition [17],inhibition [18],inhibition [19],inhibition [20]
COc1cccc(-n2ncc3c(N/N=C/c4ccc(C)cc4)ncnc32)c1,21%,4.05%,3.78%,7.18%,16.1%,5.34%,13.2%,6.16%,11.4%,-1.81%,-3.2%,10%,9.32%,1.75%,1.47%,6.06%,6.42%,6.1%,10.7%,–
CCn1c(-c2nonc2N)nc2c(C#CC(C)(C)O)nc(OCCNC)cc21,6.25%,3.55%,3.92%,5.45%,5.87%,3.15%,6.97%,5.27%,7.27%,-3.54%,-1.03%,8.56%,5.49%,1.23%,2.27%,3.16%,5.05%,3.8%,12.5%,–
NS(=O)(=O)c1ccc(Nc2cc(-c3cccc(O)c3)n[nH]2)cc1,17.6%,7.97%,5.67%,8%,18.6%,9.01%,16.1%,8.2%,13.4%,-1.36%,-4.6%,9.49%,7.81%,3.22%,2.59%,6.66%,6.8%,3.04%,-6.9%,-0.89%
COc1cccc(-n2ncc3c(N/N=C/c4ccc(S(C)(=O)=O)cc4)ncnc32)c1,59.4%,1.79%,1.58%,13.4%,50.3%,1.66%,4.3%,0.59%,2.91%,1.71%,2.58%,2.37%,3.02%,-0.07%,-0.47%,0.46%,1.53%,2.27%,10.1%,-8.81%
COc1cc2ncnc(Nc3ccc4c(cnn4Cc4ccccc4)c3)c2cc1OC,9.55%,3.32%,2.12%,7.38%,9.64%,3.42%,7.03%,2.19%,5.68%,-0.63%,-2.02%,4.26%,6.92%,1.54%,2.6%,2.02%,3.19%,1.77%,2.16%,–
Cc1ccc2c(-c3ccnc(Nc4cccc(C(F)(F)F)c4)n3)c(-c3ccccc3)nn2n1,46.8%,5.35%,7.59%,8.79%,38.2%,3.51%,7.31%,5.68%,6.69%,0.2%,13.3%,9.96%,8.06%,1.38%,1.7%,5.11%,5.68%,-4.38%,-7%,–
COc1cc2ncn(-c3cc(OCc4ccccc4S(C)(=O)=O)c(C#N)s3)c2cc1OC,90.5%,3.78%,7.23%,43.7%,83.5%,22.3%,66.4%,17.3%,51.5%,-1.33%,0.22%,6.88%,5.61%,0.99%,2.17%,4.63%,5.52%,3.87%,4.97%,4.22%
CN1CCN(C(=O)c2ccc(NC(=O)Nc3ccc(N(C)c4ccnc(Nc5ccc(CS(C)(=O)=O)cc5)n4)cc3)cc2)CC1,58.6%,1.05%,10.8%,7.54%,42.4%,16.1%,60.9%,6.27%,28.3%,1.7%,12.8%,-0.46%,6.1%,0.16%,1.51%,1.85%,5.09%,3.35%,17.6%,–
Cc1ccc(Nc2ccnc(Nc3cccc(C(N)=O)c3)n2)cc1O,28.9%,4.22%,4.94%,6.27%,22%,5.18%,12.2%,4.59%,10.1%,0.27%,2.75%,5.46%,8.57%,1.77%,1.45%,3.06%,3.98%,5.17%,11.2%,–
NS(=O)(=O)c1ccc(-c2cc3ccncc3cc2OCc2ccccc2)cc1,6.71%,4.49%,3.72%,2.78%,5.92%,5.08%,7.76%,5.7%,5.97%,0.92%,0.38%,5.31%,6.13%,1.08%,0.46%,3.48%,4.21%,1.12%,-3.7%,–
COc1cccc(-n2nc(C)c3c(N/N=C(\C)c4ccncc4)ncnc32)c1,4.83%,-0.14%,-0.11%,1.43%,6.12%,1.29%,1.63%,1.78%,3.56%,-0.95%,1.92%,-1.07%,5.57%,-1.35%,-0.3%,0.46%,2.49%,-0.74%,-1.22%,–
c1ccc(Cc2nc3ccc(Nc4ncnc5ccccc45)cc3[nH]2)cc1,10%,2.72%,2.98%,4.23%,9.55%,4.48%,8.56%,5.09%,8.29%,-0.58%,-0.26%,4.28%,3.15%,2.47%,2.26%,3.68%,4.32%,5.6%,7.77%,-3.41%
CCS(=O)(=O)c1ccc(OC)c(Nc2nccc(N(C)c3ccc4c(C)n[nH]c4c3)n2)c1,15.6%,4.63%,5.1%,3.64%,11.7%,4.2%,5.13%,4.58%,5.24%,-2.14%,0.16%,3.86%,6.28%,1.58%,1.86%,5.97%,5.09%,1.92%,0.85%,–
CCS(=O)(=O)c1ccc(OC)c(Nc2ncc(-c3cccc(OC)c3)o2)c1,25.9%,2.58%,3.57%,5.68%,16.8%,6.63%,10.6%,6.69%,7.22%,-1.42%,-4.12%,2.01%,5.71%,2.79%,1.98%,3.24%,2.36%,6.72%,-1.57%,-4.37%
